Reference: ChEMBL document CHEMBL1961873, “Compounds: GSK PKIS; Assays: Nanosyn kinase panel” (2012)
Where “and” joins values, the source holds several entries; their conditions need not be identical. Equal entries are not always repeated.

What was measured:
[1] = target: Leukocyte tyrosine kinase receptor (Homo sapiens) (UniProt P29376); conditions: at 1 µM;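 also: each value is the mean inhibition of LTK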
[2] = target: Tyrosine-protein kinase Lyn (Homo sapiens) (UniProt P07948); conditions: at 0.1 µM
[3] = target: Tyrosine-protein kinase Lyn (Homo sapiens) (UniProt P07948); conditions: at 1 µM
[4] = target: Tyrosine-protein kinase Lyn (Homo sapiens) (UniProt P07948); conditions: at 0.1 µM; remark: listed apart in the source
[5] = target: Tyrosine-protein kinase Lyn (Homo sapiens) (UniProt P07948); conditions: at 1 µM; remark: listed apart in the source
[6] = target: T1, Tyrosine-protein kinase Mer (Homo sapiens) (UniProt Q12866); conditions: at 0.1 µM
T1 sequence (whole entry): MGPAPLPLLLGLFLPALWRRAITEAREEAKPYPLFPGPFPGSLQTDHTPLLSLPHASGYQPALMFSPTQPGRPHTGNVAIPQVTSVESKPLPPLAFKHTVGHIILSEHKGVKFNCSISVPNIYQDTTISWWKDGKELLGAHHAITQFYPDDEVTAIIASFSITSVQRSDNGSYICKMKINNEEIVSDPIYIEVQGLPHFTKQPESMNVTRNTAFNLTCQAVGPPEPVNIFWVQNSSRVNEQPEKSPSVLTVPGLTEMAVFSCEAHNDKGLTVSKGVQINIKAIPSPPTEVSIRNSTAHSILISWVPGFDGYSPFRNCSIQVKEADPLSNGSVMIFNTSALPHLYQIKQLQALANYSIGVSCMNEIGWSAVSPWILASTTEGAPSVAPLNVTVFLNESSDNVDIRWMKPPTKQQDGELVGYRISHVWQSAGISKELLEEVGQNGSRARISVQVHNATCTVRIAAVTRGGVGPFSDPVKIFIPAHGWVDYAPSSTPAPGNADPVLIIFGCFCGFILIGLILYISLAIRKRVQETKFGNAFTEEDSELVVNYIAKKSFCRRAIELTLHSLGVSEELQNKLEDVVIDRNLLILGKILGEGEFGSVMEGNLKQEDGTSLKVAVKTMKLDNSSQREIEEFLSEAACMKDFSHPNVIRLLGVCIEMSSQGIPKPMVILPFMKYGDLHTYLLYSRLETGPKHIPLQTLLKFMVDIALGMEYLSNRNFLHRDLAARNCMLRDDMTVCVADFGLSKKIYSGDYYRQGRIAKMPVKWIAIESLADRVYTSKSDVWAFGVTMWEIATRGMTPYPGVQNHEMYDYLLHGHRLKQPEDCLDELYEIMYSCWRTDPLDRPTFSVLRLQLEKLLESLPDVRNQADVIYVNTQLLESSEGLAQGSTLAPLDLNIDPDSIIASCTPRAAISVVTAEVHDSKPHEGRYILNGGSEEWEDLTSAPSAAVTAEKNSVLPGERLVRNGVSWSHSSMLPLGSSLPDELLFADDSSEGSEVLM

[7] = target: T1, Tyrosine-protein kinase Mer (Homo sapiens); conditions: at 1 µM
[8] = target: Hepatocyte growth factor receptor (Homo sapiens) (UniProt P08581); conditions: at 0.1 µM
[9] = target: Hepatocyte growth factor receptor (Homo sapiens) (UniProt P08581); conditions: at 1 µM
[10] = target: T2, Muscle, skeletal receptor tyrosine-protein kinase (Homo sapiens) (UniProt O15146); conditions: at 0.1 µM;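 also: values are mean inhibition of MuSK from the GSK PKIS kinase screening panel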
T2 sequence (whole entry): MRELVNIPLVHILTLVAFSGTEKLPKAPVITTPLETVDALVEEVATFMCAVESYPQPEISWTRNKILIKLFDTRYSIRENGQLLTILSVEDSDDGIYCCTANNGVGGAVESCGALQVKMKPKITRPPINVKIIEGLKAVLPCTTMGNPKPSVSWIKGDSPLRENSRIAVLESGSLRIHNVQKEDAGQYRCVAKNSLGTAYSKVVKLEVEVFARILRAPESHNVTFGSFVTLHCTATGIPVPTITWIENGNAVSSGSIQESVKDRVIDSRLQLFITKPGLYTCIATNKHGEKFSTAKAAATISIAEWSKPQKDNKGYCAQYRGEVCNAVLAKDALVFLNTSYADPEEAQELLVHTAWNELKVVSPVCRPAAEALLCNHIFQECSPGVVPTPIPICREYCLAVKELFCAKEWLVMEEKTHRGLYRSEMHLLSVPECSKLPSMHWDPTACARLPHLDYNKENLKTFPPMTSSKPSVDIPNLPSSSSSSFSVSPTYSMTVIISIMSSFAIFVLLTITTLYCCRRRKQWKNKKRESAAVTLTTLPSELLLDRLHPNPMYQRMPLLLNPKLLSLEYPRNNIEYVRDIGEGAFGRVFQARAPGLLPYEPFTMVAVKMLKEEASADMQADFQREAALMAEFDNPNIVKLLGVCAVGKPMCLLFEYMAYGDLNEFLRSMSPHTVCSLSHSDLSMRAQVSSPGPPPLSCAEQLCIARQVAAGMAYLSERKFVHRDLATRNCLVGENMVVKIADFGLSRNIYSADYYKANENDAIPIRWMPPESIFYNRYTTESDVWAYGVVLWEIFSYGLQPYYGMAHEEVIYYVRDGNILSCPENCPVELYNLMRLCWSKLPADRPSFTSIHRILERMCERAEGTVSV

Hepatocyte growth factor receptor (Homo sapiens), sequence (P08581 whole entry): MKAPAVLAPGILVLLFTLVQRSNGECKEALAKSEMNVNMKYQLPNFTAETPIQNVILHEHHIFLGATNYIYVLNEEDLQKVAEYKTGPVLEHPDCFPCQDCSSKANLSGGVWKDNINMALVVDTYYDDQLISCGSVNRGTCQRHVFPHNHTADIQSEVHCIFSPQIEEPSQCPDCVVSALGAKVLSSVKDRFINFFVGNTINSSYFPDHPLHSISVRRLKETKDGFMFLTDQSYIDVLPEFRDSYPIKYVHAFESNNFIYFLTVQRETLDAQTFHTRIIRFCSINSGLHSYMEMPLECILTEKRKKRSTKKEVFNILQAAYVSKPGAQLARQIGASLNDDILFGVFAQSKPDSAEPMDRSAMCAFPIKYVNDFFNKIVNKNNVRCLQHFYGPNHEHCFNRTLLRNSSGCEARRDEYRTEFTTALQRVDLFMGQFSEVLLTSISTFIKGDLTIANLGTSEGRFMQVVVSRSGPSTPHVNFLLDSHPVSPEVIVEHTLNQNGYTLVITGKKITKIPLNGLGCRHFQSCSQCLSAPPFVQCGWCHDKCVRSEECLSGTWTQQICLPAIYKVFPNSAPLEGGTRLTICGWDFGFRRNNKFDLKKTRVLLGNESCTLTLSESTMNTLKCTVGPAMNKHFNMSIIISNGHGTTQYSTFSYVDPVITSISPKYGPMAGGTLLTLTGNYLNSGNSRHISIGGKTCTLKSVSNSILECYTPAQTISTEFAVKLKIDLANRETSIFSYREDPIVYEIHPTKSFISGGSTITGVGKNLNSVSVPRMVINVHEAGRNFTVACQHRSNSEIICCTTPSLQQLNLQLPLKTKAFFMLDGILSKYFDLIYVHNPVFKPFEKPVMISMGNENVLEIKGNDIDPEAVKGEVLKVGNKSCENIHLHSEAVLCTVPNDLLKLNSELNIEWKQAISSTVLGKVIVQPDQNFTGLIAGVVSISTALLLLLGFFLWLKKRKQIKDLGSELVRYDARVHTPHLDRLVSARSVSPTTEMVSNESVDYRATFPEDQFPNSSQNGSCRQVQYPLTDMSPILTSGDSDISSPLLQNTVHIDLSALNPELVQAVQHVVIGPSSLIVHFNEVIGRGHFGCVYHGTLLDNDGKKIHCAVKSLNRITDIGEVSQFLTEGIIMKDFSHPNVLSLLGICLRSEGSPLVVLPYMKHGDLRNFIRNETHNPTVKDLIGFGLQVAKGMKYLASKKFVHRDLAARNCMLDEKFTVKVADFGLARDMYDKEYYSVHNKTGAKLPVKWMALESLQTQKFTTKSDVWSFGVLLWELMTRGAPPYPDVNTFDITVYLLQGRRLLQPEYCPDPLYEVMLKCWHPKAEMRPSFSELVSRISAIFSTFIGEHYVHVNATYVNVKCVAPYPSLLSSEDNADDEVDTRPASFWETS
Leukocyte tyrosine kinase receptor (Homo sapiens), sequence (P29376 whole entry): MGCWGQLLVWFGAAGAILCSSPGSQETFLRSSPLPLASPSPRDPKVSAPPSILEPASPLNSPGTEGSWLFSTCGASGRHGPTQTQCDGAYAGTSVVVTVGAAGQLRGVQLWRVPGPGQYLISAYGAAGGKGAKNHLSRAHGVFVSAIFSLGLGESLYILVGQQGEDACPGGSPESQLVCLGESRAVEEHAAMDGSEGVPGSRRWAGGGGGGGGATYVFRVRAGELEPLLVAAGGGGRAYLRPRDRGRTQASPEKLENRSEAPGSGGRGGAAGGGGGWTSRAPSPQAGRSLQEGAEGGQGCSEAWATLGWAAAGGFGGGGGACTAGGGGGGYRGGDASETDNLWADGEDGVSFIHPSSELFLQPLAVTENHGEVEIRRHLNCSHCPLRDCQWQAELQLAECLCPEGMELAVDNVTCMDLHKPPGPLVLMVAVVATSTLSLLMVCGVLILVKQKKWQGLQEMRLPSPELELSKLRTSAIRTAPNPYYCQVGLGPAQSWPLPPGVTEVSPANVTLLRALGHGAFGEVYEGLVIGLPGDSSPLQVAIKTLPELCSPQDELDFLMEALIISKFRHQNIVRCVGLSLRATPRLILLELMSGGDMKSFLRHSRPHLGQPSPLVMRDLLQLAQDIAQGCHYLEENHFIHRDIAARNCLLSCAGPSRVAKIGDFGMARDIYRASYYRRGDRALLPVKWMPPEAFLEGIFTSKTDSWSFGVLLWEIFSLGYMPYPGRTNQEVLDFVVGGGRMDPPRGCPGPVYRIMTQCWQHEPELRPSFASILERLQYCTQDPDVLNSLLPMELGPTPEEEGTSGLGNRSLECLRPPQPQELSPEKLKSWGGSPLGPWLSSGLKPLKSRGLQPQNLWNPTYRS
Tyrosine-protein kinase Lyn (Homo sapiens), sequence (P07948 2-512 limits assumed): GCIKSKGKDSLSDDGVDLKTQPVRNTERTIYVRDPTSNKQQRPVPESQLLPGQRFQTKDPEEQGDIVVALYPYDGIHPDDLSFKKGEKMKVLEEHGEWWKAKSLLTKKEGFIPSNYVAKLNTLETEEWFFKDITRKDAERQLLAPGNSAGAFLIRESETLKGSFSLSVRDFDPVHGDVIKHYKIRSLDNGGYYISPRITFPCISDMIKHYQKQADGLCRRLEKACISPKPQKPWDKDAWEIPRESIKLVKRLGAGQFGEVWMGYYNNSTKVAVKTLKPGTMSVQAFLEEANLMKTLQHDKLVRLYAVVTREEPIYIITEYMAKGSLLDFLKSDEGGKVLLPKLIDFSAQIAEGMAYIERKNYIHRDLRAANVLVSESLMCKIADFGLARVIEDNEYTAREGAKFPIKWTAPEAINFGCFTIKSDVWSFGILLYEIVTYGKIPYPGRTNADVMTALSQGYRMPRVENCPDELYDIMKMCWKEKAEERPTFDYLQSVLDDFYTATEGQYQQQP

Structure (SMILES) | inhibition [1] | inhibition [2] | inhibition [3] | inhibition [4] | inhibition [5] | inhibition [6] | inhibition [7] | inhibition [8] | inhibition [9] | inhibition [10]
Cn1c(-c2nonc2N)nc2cnccc21 | 4.18% | 4.05% | 2.29% | 2.97% | 1.52% | 1.12% | 3.84% | 3.78% | 3.65% | 2.14%
COc1c(C(N)=O)cc(-c2ccc(Cl)cc2)cc1-c1ccc(S(N)(=O)=O)cc1 | 6.74% | 5.65% | 6.7% | 3.05% | 3.95% | 2.2% | 6.71% | 10.9% | 5.98% | 2.39%
CC(C)c1ccc(-c2cc(-c3c[nH]nc3-c3ccccn3)ccn2)cc1 | 2.43% | 1.49% | 1.48% | 0.81% | 1.31% | -0.12% | 3.22% | -1.81% | 3.3% | 5.54%
Fc1ccc(Nc2nccc(-c3c(-c4ccc(C(F)(F)F)cc4)nn4ncccc34)n2)cc1F | 3.06% | 2.77% | 2.13% | 1.22% | 0.38% | 3.18% | 2.81% | 4.74% | 4.74% | 2.34%
COc1cc2c(cc1Nc1nc(Nc3cccc(F)c3C(N)=O)c3cc[nH]c3n1)N(C(=O)CN1CCN(C(C)C)CC1)CC2 | 80.7% | 0.63% | -0.57% | -1.56% | -0.54% | 1.98% | 3.27% | 5.94% | 1.99% | 1.22%
Cc1ccc(-c2cc3c(NC(=O)C4CC4)ncnc3o2)cc1 | 3.83% | 5.46% | 6.63% | 2.61% | 5.69% | 2.35% | 6.56% | 4.71% | 4.06% | 2.65%
CNC(=O)c1sc(-n2cnc3cc(OC)c(OC)cc32)cc1OCc1ccccc1C(F)(F)F | 3.95% | 3.05% | 8.91% | 4.12% | 7.2% | 0.56% | 2.64% | 1.53% | 3.89% | 2.71%
CS(=O)(=O)Nc1ccc(-c2ccc3c(NC(=O)C4CC4)n[nH]c3c2)cc1 | 3.75% | 3.8% | 4.62% | 2.46% | 3.58% | 0.84% | 3.15% | 6.7% | -3.22% | 3.2%
Nc1nccc(-c2c(-c3ccc(F)cc3)ncn2C2CCNCC2)n1 | -1.33% and 1.18% | -0.63% and 1.67% | 9.44% and 9.35% | -1.82% and 1.01% | 7.55% and 6.33% | 0.83% and 0.35% | 2.87% and 1.44% | -2.37% and 2.87% | -2.98% and 4.72% | -3.15% and 1.87%
CCCNc1cccc(-n2ncc3c(N/N=C/c4ccncc4)ncnc32)c1 | 4.23% | 18% | 69.6% | 15.4% | 64.8% | 6.21% | 25.6% | 12.6% | 49% | 8.51%
O=C1Nc2ccccc2/C1=C1\CCc2cc(O)ccc21 | 36.7% | 6.08% | 12% | 2.38% | 9.08% | 2.69% | 8.7% | 6.45% | 10.1% | 5.49%
COc1ccccc1-c1cc(/C=C2\C(=O)Nc3ncc(Br)cc32)cc(Br)c1O | 5.69% | 6% | 14.4% | 4.58% | 9.46% | 3.28% | 7.77% | 1.57% | 4.03% | 1.98%
COc1cc(N2CCN(C(C)C)CC2)ccc1Nc1nc(Nc2cccc3ncccc23)c2cc[nH]c2n1 | 80.2% | 0.41% | 2.82% | 0.31% | 2.18% | 0.54% | 2.09% | -2.89% | -1.9% | 5.11%
O=C(O[C@H]1CN[C@H](C#Cc2cc3ncnc(Nc4ccc(OCc5cccc(F)c5)c(Cl)c4)c3s2)C1)N1CCOCC1 | 5.96% | 5.44% | 6.48% | 2.24% | 4.85% | 2.6% | 5.1% | 4.9% | 7.49% | 1.77%
COc1cc(Nc2ncc(-c3ccccc3)o2)cc(OC)c1 | 5.66% | 8.05% | 27.4% | 5.81% | 22.1% | 3.6% | 4.87% | 3.69% | 5.98% | 2.95%
COc1ccc2ncn(-c3cc(O[C@H](C)c4ccccc4C(F)(F)F)c(C(N)=O)s3)c2c1 | 1.97% | 0.92% | 1.75% | -0.04% | 1.72% | -0.24% | 2.59% | -3.32% | 0.66% | 3.55%

Structure (SMILES) | inhibition [1] | inhibition [2] | inhibition [3] | inhibition [4] | inhibition [5] | inhibition [6] | inhibition [7] | inhibition [8] | inhibition [9] | inhibition [10]
CC1(C)CC(n2cnc(-c3ccc(F)cc3)c2-c2ccnc(N)n2)CC(C)(C)N1 | 0.76% | 0.33% | 2.44% | -0.62% | 0.86% | 0.86% | 3.06% | -5.05% | 5.56% | 0.69%
CCS(=O)(=O)c1ccc(OC)c(Nc2ncc(-c3cccc(C(C)=O)c3)o2)c1 | 3.34% | 11.3% | 45.5% | 7.74% | 40.8% | 1.15% | 2.12% | 1.95% | 7.9% | 2.82%
NC(=O)c1ccc2c(-c3ccnc(NCCCO)n3)c(-c3ccc(F)cc3)nn2c1 | 6.21% | 6.82% | 12.1% | 4.82% | 10.6% | 5.01% | 14.2% | 7.18% | 15.1% | 3.34%
CN1CCC(n2cnc(-c3ccc(F)cc3)c2-c2ccnc(NCCO)n2)CC1 | 5.36% | 5.64% | 7.19% | 3.08% | 5.79% | 2.22% | 7.18% | 0.32% | 10.6% | 3.32%
Cc1cc(O)cc(C)c1/C=C/c1cncc(C(N)=O)c1 | 3.91% | 14.8% | 61% | 10.4% | 57% | 1.5% | 2.49% | 0.96% | 6.76% | 3.77%
O=C(O[C@H]1CN[C@H](C#Cc2cc3ncnc(Nc4ccc5c(ccn5Cc5cc(F)ccc5F)c4)c3s2)C1)N1CCOCC1 | 4.15% | 4.33% | 6.23% | 2.03% | 1.87% | 1.34% | 3.33% | 7.21% | 10.8% | 2.87%
O=C(Nc1n[nH]c2nnc(-c3cccnc3)cc12)C1CC1 | 0.15% | 0.94% | 1.49% | 1.05% | 1.61% | 1.05% | 1.8% | 3.88% | 0.68% | -0.19%
N#Cc1ccc2c(-c3ccnc(NC4CC4)n3)c(-c3ccc(F)cc3)nn2c1 | -0.2% | -0.29% | 1.87% | -0.74% | 1.81% | 0.43% | 2.56% | 3.34% | 3.65% | 0.58%
c1cnn2ncc(-c3ccnc(NCCCN4CCOCC4)n3)c2c1 | 2.33% | 5.49% | 3.64% | 2.77% | 0.53% | 3.19% | -0.16% | -0.1% | 0.15% | 2.04%
CS(=O)(=O)CCNCc1ccc(-c2ccc3ncnc(Nc4ccc(OCc5cccc(C(F)(F)F)c5)cc4)c3c2)o1 | 4.64% | 4.67% | 5.36% | -0.37% | 2.74% | 1.26% | 7.4% | 2.15% | 4.91% | 2.66%
COC(=O)Nc1nc2ccc(Oc3ccc(NC(=O)Nc4cc(C(F)(F)F)ccc4F)cc3)cc2s1 | 2.2% | 28.7% | 70.5% | 22.6% | 66.5% | 0.03% | 4.8% | 9.69% | 34.6% | 76.3%
Nc1nonc1-c1nc2cnccc2n1C1CC1 | 2.71% and 2.44% | 3.73% and 1.56% | 4.88% and 4.63% | 2.39% and 0.71% | 4.2% and 2.36% | 3.41% and 1.34% | 6.46% and 2.52% | 6.7% and 2.47% | 7.09% and 3.3% | 4.75% and 1.45%
FC(F)(F)CNc1nccc(-c2cnn3ncccc23)n1 | 0.86% | 3.13% | 3.07% | 2.86% | 1.59% | 2.37% | -0.52% | 0.67% | 9.54% | 2.13%
Fc1cccc(COc2ccc(Nc3ncncc3C#Cc3ccccc3)cc2Cl)c1 | 4.63% | 6.26% | 7.71% | 2.8% | 7.49% | 0.06% | 2.67% | 8.24% | 5.53% | 3.76%
CC1=C(C(=O)Nc2ccc3[nH]ncc3c2)C(c2ccc(F)cc2)N=C(c2ccc(C(F)(F)F)nc2)N1 (stereo not given) | 3.48% | 2.25% | 5.17% | 0.9% | 3.68% | 1.51% | 2.57% | 3.67% | 2.53% | 2.32%
